Results on 93 compounds are retold here after PubChem BioAssay AID2544 (Sanford-Burnham Center for Chemical Genomics, 2010).

Structures are written as SMILES. Among all 330,000 compounds or so, about 390 (0.12%) were called active. The entries come from a sample that favours actives as a whole. Unmarked numbers belong to inactive results.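 How the source made its calls: active means inhibition reaching a set limit with compound at 10 µM in the primary screen (cut at about 35% in these data); inactive means the rest.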

The target in the assay is Intestinal-type alkaline phosphatase (Homo sapiens) (UniProt P09923). The assay is described as follows: human IAP inhibitors, primary screen, biochemical, luminescence, uHTS (AID 2544).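 Further: plate controls were DMSO wells with enzyme for no effect and no-enzyme buffer wells for full effect.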 The following applies: purified IAP, CDP-Star luminescence, 30 min; at 10 µM; hits give high values.
Intestinal-type alkaline phosphatase (Homo sapiens), sequence (P09923 whole entry, looked up): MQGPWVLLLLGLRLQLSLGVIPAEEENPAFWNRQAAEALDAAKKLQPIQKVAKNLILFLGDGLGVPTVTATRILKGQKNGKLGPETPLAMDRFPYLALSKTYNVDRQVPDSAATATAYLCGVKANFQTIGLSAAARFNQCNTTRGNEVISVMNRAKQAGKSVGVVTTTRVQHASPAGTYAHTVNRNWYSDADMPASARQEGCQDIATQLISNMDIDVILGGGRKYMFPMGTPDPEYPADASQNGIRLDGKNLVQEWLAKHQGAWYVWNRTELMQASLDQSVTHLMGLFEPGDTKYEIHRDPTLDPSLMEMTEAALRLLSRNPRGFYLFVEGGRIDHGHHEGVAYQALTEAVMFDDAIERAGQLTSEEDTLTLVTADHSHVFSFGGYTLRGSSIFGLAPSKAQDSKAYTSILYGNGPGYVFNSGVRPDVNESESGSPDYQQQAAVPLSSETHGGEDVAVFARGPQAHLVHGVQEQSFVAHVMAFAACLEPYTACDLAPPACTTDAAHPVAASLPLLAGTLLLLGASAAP
As to `COc1cccc(-n2c(=O)c3c(C)c(C(=O)N(C)C)sc3n(CC(=O)NCCc3ccc(OC)c(OC)c3)c2=O)c1`, the inhibition is -1.6%.

For `CS(=O)(=O)c1sc(C(=O)NC(=S)Nc2ccc(OC(F)(F)F)cc2)c2c1C=CCC2`, the inhibition is -34.5%.

On to `CC1(C)OC(=O)C(=CNC(CO)C(=O)O)C(=O)O1` (stereo not drawn), for which the inhibition is 4.1%.

Consider `CC(C)(C)c1ccc(SCCc2ccncc2)cc1`, for which the inhibition is -36.5%.

On to `Cc1ccc(OCCNC(=O)CNC(=O)c2ccc(C)c(C)c2)cc1`, for which the inhibition is -7.8%.

As to `COc1ccccc1C(=O)OCC(=O)Nc1cccc(S(=O)(=O)NC2=NCCCCC2)c1`, the inhibition was 19.2%.

As for `O=C(NCc1ccco1)c1ccc(Cn2c(=O)c3sccc3n(Cc3ccc(F)cc3)c2=O)cc1`, the inhibition is 1.3%.

Regarding `CCN(Cc1ccccc1)S(=O)(=O)c1cc(C(=O)O)ccc1OC`, the inhibition is -17.1%.

For the compound `CCCc1cc(C(=O)N2CCCC(CO)(CCCc3ccccc3)C2)n(C)n1` (stereo not drawn), the inhibition is -5.7%.

For the compound `Oc1ccc(CNc2ccccc2O)cc1`, the inhibition is -0.8%.

Consider `CCc1ccc(NC(=O)NC(C)c2ccc3c(c2)OCO3)cc1` (stereo not drawn), for which the inhibition was -18.5%.

With `COc1ccc(Cl)cc1-n1c(=S)sc2c(=O)n(-c3ccc(F)cc3)c(SCC(=O)O)nc21`, the inhibition is 10.8%.

As for `CCCCc1nc(NCCN)c(C#N)c2c1CSC(C)(C)C2`, the inhibition is 6.8%.

On to `CC(C)(C)OC(=O)N1CCC(NC(=O)c2[nH]cnc2C(=O)N[C@@H](Cc2ccccc2)C(=O)OCc2ccccc2)CC1`, for which the inhibition is -35.2%.

In the case of `NS(=O)(=O)c1cccc(NC(=O)COC(=O)/C=C/c2ccco2)c1`, the inhibition was 5.2%.

With `O=C(C[n+]1cc(Br)cc2ccccc21)c1ccc(F)cc1`, the inhibition is -5.7%.

`O=C(c1cccs1)N1CCC(c2nc3ccccc3s2)CC1`: the inhibition was 22.5%.

In the case of `Cc1ccc(S(=O)(=O)CCC(=O)OCC(=O)N(C)C2CCS(=O)(=O)C2)cc1` (stereo not drawn), the inhibition is -12.8%.

In the case of `CC(C)(C)C(=O)N(Cc1ccccc1)c1ccccn1`, the inhibition is -10.9%.

Regarding `CC(=O)Nc1ccc(S(=O)(=O)NCC(=O)OCC(=O)c2ccc[nH]2)cc1`, the inhibition was 5.4%.

For the compound `Cc1ccc(C(=O)NNC2=Nc3cc([N+](=O)[O-])ccc3OC2)cc1`, the inhibition was -72.1%.

`CC1CN/C(=C\C(=O)c2ccc(Br)cc2)C(=O)N1` (stereo not drawn): the inhibition was -17%.

Turning to `Cc1cc(NC(=O)C(C)N2C(=O)c3ccccc3S2(=O)=O)no1` (stereo not drawn), the inhibition was -15.1%.

`Cc1c(C(=O)NNC(=O)c2ccncc2)oc2ccccc12`: the inhibition was -50.2%.

Regarding `O=C(/C=C/c1cccc(C(F)(F)F)c1)N1CCN(c2ccccn2)CC1`, the inhibition was -1.3%.

On to `CCc1c(C)nc(N)n2c(SCC(=O)NC3CCCCC3)nnc12`, for which the inhibition was -2.5%.

With `CC(=O)c1ccc(NC(=O)C2CCCN2S(=O)(=O)c2cccs2)cc1` (stereo not drawn), the inhibition was 37.2% (active).

Turning to `CCOC(=O)N1CCN(S(=O)(=O)c2cc3c(cc2C)NC(=O)CO3)CC1`, the inhibition is -3.7%.

In the case of `CC1C(=O)C(C)C(c2ccc(O)cc2)NC1c1ccc(O)cc1` (stereo not drawn), the inhibition is 4.6%.

In the case of `CCOC(=O)c1ccc(NC(=O)CCn2c(=O)oc3ccccc32)cc1`, the inhibition was -9.6%.

In the case of `CCOCCCN(C(=O)Cn1nnc(-c2ccc(OC)c(OC)c2)n1)C(CC)C(=O)NC1CCCC1` (stereo not drawn), the inhibition is -21.9%.

For the compound `CSc1ccc(CNC(=O)c2ccc(NC(=O)C3=CSCCO3)cc2)cc1`, the inhibition was 17.2%.

Take `Cc1ccc(CNC(=O)c2cc(-c3ccccc3C)n(CC3CC(c4cccc([N+](=O)[O-])c4)=NO3)n2)cc1` (stereo not drawn): the inhibition is 17%.

Consider `Cc1ccc(Cl)c(OCC(=O)N2CCc3ccccc3C2)c1`, for which the inhibition was -20.2%.

Regarding `CN1C=CC=C/C1=C1\SC(=S)N(Cc2ccccc2)C1=O`, the inhibition was -4.6%.

Regarding `COc1cc(/C=C2/SC(=S)N(Cc3ccccc3)C2=O)cc(OC)c1O`, the inhibition is 39.3% (active).

Regarding `Cc1ccc2c(c1)nnc1nnc(SCC(=O)O)n12`, the inhibition was 36.1% (active).

In the case of `O=C(NNC1=C(C(=O)C(F)(F)F)CCC1)c1ccncc1`, the inhibition was -34.2%.

Take `CS(=O)(=O)N(CC(=O)N1CCOCC1)c1cccc(Cl)c1Cl`: the inhibition was -16.2%.

Take `COc1ccc(C2=Nc3cc(C)ccc3OC2)cc1`: the inhibition is 41.5% (active).

Consider `O=C(CN1CCC(NC(=O)C2CC2)CC1)Nc1ccccc1[N+](=O)[O-]`, for which the inhibition was 1.9%.

On to `COc1cccc(CNS(=O)(=O)c2ccc3c(c2)CC(C)N3C(=O)C2CCC2)c1` (stereo not drawn), for which the inhibition was 4.9%.

In the case of `Cc1ccc(C(C)(C)C)c(OCCCCN2CCCC2)c1`, the inhibition is 10.8%.

With `FC(F)(F)c1ccnc(Oc2ccc(C3=NCCS3)cc2)c1`, the inhibition was 10.4%.

In the case of `CCCc1ccc(C(=O)[C@@H]2[C@@H](C(C)=O)N3c4ccc(F)cc4C=C[C@@H]3[C@@]23C(=O)Nc2ccccc23)cc1`, the inhibition is 0%.

On to `CC(=O)c1ccc(N2CCN(CC(=O)Nc3ccccc3N3CCOCC3)CC2)cc1`, for which the inhibition is 6.2%.

Regarding `CSC1=NC2(C)CCCCC2C12C=CC(=O)C=C2` (stereo not drawn), the inhibition is 12.2%.

Turning to `CCOC(=O)c1[nH]cnc1C(=O)NC1CCCCC1`, the inhibition is -28.7%.

For the compound `CCOC(=O)Cc1csc(NC(=O)CN(C)S(=O)(=O)c2ccc3c(c2)CCC(=O)N3)n1`, the inhibition was -6.4%.

Regarding `CC(=NCc1ccc2c(c1)OCO2)C1=C(O)c2ccccc2C1=O`, the inhibition is 82.2% (active).

In the case of `CC#CC[N+](C)(C)CCCCCC`, the inhibition was 6.2%.

On to `COc1ccc(CNC(=O)CSc2n[nH]c(N)n2)cc1OC`, for which the inhibition was 5.7%.

As to `CCCCC(=O)Nc1ccccc1N1CCN(c2ccc(F)cc2)CC1`, the inhibition was -6.3%.

For `CC(=O)c1cccc(NC(=O)C2CCCN2S(=O)(=O)c2cccc3nsnc23)c1` (stereo not drawn), the inhibition was 18.3%.

Consider `COC(=O)C(C)Sc1ccc2nnc(-c3cccc(F)c3)n2n1` (stereo not drawn), for which the inhibition is -8.4%.

As to `O=C(CCCl)Nc1ccc(S(=O)(=O)NCc2ccco2)cc1`, the inhibition is 7.1%.

Take `COc1c(O)cc2oc(-c3ccc(O)c(O)c3)cc(=O)c2c1O`: the inhibition was 40.1% (active).

Regarding `CN(C)/C=C1\C=C(c2ccccc2)OC1=O`, the inhibition was 0.7%.

In the case of `CCOC(=O)c1cc2c(nc1NC(=S)Nc1ccccc1)CC(C)(CC)OC2` (stereo not drawn), the inhibition is -6.3%.

For the compound `CCc1ccccc1NC(=S)N(CCN1CCCCCC1)Cc1ccco1`, the inhibition was -3.8%.

`c1csc(-c2nnc(COc3ncnc4sccc34)o2)c1`: the inhibition is 13.5%.

Regarding `CCN(CC(=O)NCc1ccc(Cl)cc1)C(=O)c1c(C)noc1C`, the inhibition was -14.3%.

For the compound `Cc1ccc(N(CC(=O)NCC2CCCO2)C(=O)CNS(=O)(=O)c2ccc(Cl)cc2)cc1` (stereo not drawn), the inhibition was 6.2%.

For the compound `CCOC(=O)c1cn[nH]c1NC(=S)Nc1ccccc1`, the inhibition is 60.8% (active).

In the case of `COc1ccc(/C=C2\N=C3CCCN3C2=O)cc1`, the inhibition is 7.3%.

In the case of `COc1ccccc1C(=O)NCCC(=O)NN1C(=O)NC2(CCCCC2)C1=O`, the inhibition is 14.4%.

Take `COc1cccc(C(=O)n2ccc(-c3cccs3)n2)c1`: the inhibition was 0.5%.

`CCCC(C(=O)NCc1ccco1)N(C(=O)CNS(=O)(=O)c1ccccc1)C1CCCC1` (stereo not drawn): the inhibition is -14.9%.

Turning to `CCN1/C(=C\c2ccc3ccccc3[n+]2CC)Sc2cc(C)ccc21`, the inhibition is 39.8% (active).

Turning to `CCOc1nnc(C)c2c(C)n(-c3cccc(Cl)c3)nc12`, the inhibition is -4.1%.

On to `CCOCc1nnc(NC(=O)CCS(=O)(=O)Cc2ccccc2)s1`, for which the inhibition is -9.2%.

Consider `CC1(C)O[C@@H]2[C@H](O1)[C@@H](COS(=O)(=O)O)O[C@H]2n1cnc2c(=O)[nH]cnc21`, for which the inhibition is -9%.

On to `O=C(NC1=NCCS1)[C@H](Cc1ccccc1)N1C(=O)c2ccccc2C1=O`, for which the inhibition is 4.4%.

With `COc1ccc([N+](=O)[O-])cc1C1NN=C(c2cccc3ccccc23)S1` (stereo not drawn), the inhibition is -10.4%.

Take `Cc1c(C(=O)OC(C)C)sc(NC(=O)c2cccnc2)c1C#N`: the inhibition was -1.7%.

Consider `O=C(COC(=O)Cc1c[nH]c2ccccc12)NCCc1ccccc1`, for which the inhibition was 14.4%.

For the compound `Cc1cc(C(F)F)nn1CC(=O)NC1CCCCCC1`, the inhibition is 14%.

Consider `CC(Oc1ccccc1)C(=O)NN1Cc2ccccc2C1=N` (stereo not drawn), for which the inhibition is -9.2%.

Consider `COc1ccccc1C1CCN(C(=S)Nc2ccc(Br)cc2)CC1`, for which the inhibition is 5.9%.

For the compound `COc1ccc(-c2nc3cc(C)ccn3c2NC2CCCCC2)cc1SC1CCCCC1`, the inhibition was 18.9%.

Regarding `COc1ccc(CN2CCC(c3nc4ccc(Cl)cc4[nH]3)CC2)cc1`, the inhibition was -27.1%.

As to `O=C(CNC(=O)c1n[nH]c2ccccc12)Nc1cc(Cl)ccc1Cl`, the inhibition was -16.2%.

For the compound `CCC(=O)c1ccc(OCC(=O)OCC(=O)NC2CCCCCC2)cc1`, the inhibition is 8.3%.

Regarding `COC(=O)CSc1nnc(NC(=O)CCc2ccccc2)s1`, the inhibition is -5.1%.

Regarding `Cc1ccc2cccc(S(=O)(=O)N3CCN(c4ccccc4F)CC3)c2n1`, the inhibition is 22.1%.

`CCOC(=O)c1ccc(NC(=S)Nc2cc(C)cc(C)n2)cc1`: the inhibition is -2%.

Consider `COc1ccc(CCOC2OC(CO)C(OC(=O)/C=C/c3ccc(O)c(OC)c3)C(O[C@H]3O[C@@H](C)[C@H](O)[C@@H](O)[C@H]3O)C2O)cc1O` (stereo partly drawn), for which the inhibition was 4.7%.

With `COc1ccccc1C(CNC(=O)c1ccc(C)c(S(=O)(=O)N2CCCCC2)c1)N(C)C` (stereo not drawn), the inhibition was -3.4%.

Turning to `Cn1c(SCc2nc3ccccc3s2)nnc1-c1ccc2c(c1)OCO2`, the inhibition was 16.7%.

Turning to `CCOc1ccc(NC(=O)CN(C)C(=O)CCSc2ccc(F)cc2)cc1OCC`, the inhibition is -1.7%.

For the compound `CCc1cc2c(=O)c(-c3ccon3)c(N)oc2cc1OC`, the inhibition is 6.6%.

`O=C(CN(C(=O)c1csnn1)c1ccc(Br)cc1)NC1CCCC1`: the inhibition was -3.8%.

On to `COc1ccc(CNC(=O)c2c[nH]c3c(OC)cc(OC)cc3c2=O)cc1`, for which the inhibition is -24.3%.
